This note sets out measurements from PubChem BioAssay (NCATS).

Results filed as inconclusive are left out. Entries that show only a call come without a potency. Unmarked numbers belong to inactive results. Activity calls are given as the source filed them. Calls follow the shape of the dose curve; as a rule, active = well fitted curve in the direction sought with a large enough effect; inconclusive = small, poorly fitted or top-dose-only effect, or another doubt; inactive = no such curve, though single readings can be large; an effect the other way counts as inactive or inconclusive.

The target in the first assay is Aldehyde dehydrogenase, mitochondrial (Homo sapiens) (UniProt P05091). Description: qHTS for Inhibitors of the Aldehyde Dehydrogenase Family (ALDH2) Primary screen (AID 2061308). Also: nearly all actives have a fitted effect of over 55% in size. The conditions noted are these: ALDH2 enzyme inhibition qHTS, 1536-well; series mostly up to 56 µM. Background: qHTS replaces the single test concentration by a dilution series.
In the case of `C=C1CC2C3(C)C(O)CC(=O)C(C)(C)C3C(O)C(OC(C)=O)C2(C)C2C(=O)OC(C)(C(=O)OC)C(=O)C12C` (stereo unspecified), the Potency result was “inactive”. With `C[C@H]1CC[C@@]2(OC1)O[C@H]1CC3C4CC[C@H]5C[C@@H](O[C@@H]6O[C@H](CO)[C@H](O[C@@H]7O[C@H](CO)[C@@H](O)[C@H](O[C@@H]8OC[C@@H](O)[C@H](O)[C@H]8O)[C@H]7O[C@@H]7O[C@H](CO)[C@@H](O)[C@H](O)[C@H]7O)[C@H](O)[C@H]6O)[C@H](O)C[C@]5(C)C4=CC(=O)[C@]3(C)[C@H]1[C@@H]2C` (stereo partly specified), the Potency result is “inactive”. As to `C=C1CCCC2(C)CC3(OC)OC(=O)C(C)=C3CC12` (stereo unspecified), the Potency entry was “inactive”.

Turning to `CC(=O)N[C@H](Cc1c[nH]c2ccccc12)C(=O)OCc1cc(C(F)(F)F)cc(C(F)(F)F)c1`, the Potency entry is “inactive”. On to `COc1cc2c(cc1O)[C@H](c1ccc(O[C@@H]3O[C@H](CO)[C@@H](O)[C@H](O)[C@H]3O)c(OC)c1)[C@@H](CO)[C@](O)(CO)C2`, for which the Potency entry was “inactive”. Turning to `C=C1CCC2C(C)(C)CC(O)CC2(C)C1CCC(C)CCOC(=O)CCC(=O)O` (stereo unspecified), the Potency entry is “inactive”. Consider `C[C@@H]1O[C@@H](O[C@@H]2[C@@H](O)[C@H](O[C@@H]3[C@@H](O)[C@@H](O)[C@H](O[C@H]4[C@H](OC(=O)[C@]56CCC(C)(C)C[C@H]5C5=CCC7[C@@]8(C)C[C@H](O)[C@H](O[C@@H]9O[C@H](C(=O)O)[C@@H](O)[C@H](O)[C@H]9O)[C@@](C)(CO)C8[C@H](O)C[C@@]7(C)[C@]5(C)C[C@H]6O)O[C@@H](CO)[C@@H]4O)O[C@H]3C)OC[C@H]2O)[C@H](O)[C@H](O)[C@H]1O` (stereo partly specified), for which the activity change, negative = inhibition is 4.77% [at 11.2 µM]. With `C=C[C@H]1[C@H](O[C@@H]2O[C@H](CO)[C@@H](O)[C@H](O)[C@H]2O)OC=C(C(=O)OC)[C@H]1CC(=O)O`, the Potency result was “inactive”. Turning to `O=C(Nc1ccc(N2C(=O)[C@@H]3[C@H](C2=O)[C@@H]2C=C[C@H]3C2)c(Cl)c1)c1ccccn1`, the Potency result is “inactive”. With `COC(=O)C[C@H]1C(C)(C)[C@H](OC(C)=O)C2CC3=C4CC(=O)O[C@@H](c5ccoc5)[C@]4(C)CCC3[C@@]1(C)C2=O` (stereo partly specified), the Potency entry is “inactive”.

For the compound `CC(=O)OC(CSC1CCC(=O)OC(C)CCC(=O)C1)C(=O)O` (stereo unspecified), the Potency entry is “inactive”.

The next assay has as its target Retinaldehyde dehydrogenase 3 (Homo sapiens) (UniProt P47895). Description: qHTS for Inhibitors of the Aldehyde Dehydrogenase Family (ALDH1A3) Primary screen (AID 2061315). The conditions noted are these: ALDH inhibition qHTS; series mostly up to 56 µM.
Regarding `COc1ccc(/C=C/C(=O)O[C@@H]2[C@@H](OC(C)=O)[C@@H](OC(C)=O)[C@H](O[C@H]3[C@@H]4C=CO[C@@H](O[C@@H]5O[C@H](CO)[C@@H](O)[C@H](O)[C@H]5O)[C@@H]4[C@@]4(CO)O[C@@H]34)O[C@H]2C)cc1`, the Potency result was “inactive”.

With `COc1ccc(-c2ccccc2)cc1NS(=O)(=O)c1cc(Cl)cc(Cl)c1O`, the Potency result was “inactive”. On to `C[C@@H]1O[C@@H](O[C@H]2[C@H](O)[C@@H](C(=O)O)O[C@@H](O[C@H]3CC[C@@]4(C)C(CC[C@]5(C)C4CC=C4C6CC(C)(C)CC[C@]6(C(=O)O)CC[C@]45C)C3(C)C)[C@@H]2O[C@@H]2OC[C@@H](O)[C@H](O)[C@H]2O)[C@H](O)[C@H](O)[C@H]1O` (stereo partly specified), for which the Potency result was “inactive”. On to `CC(C)(C)c1nnc(NS(=O)(=O)c2ccccc2)s1`, for which the Potency entry was “inactive”. Same read-out and setting: to `C=C(C)[C@@]1(O)C[C@@]2(C)C(=CC1=O)CC[C@@H](O)[C@@H]2C` belongs “inactive”; to `CC(=O)OC1CC2(C)C(CCC(C)C23Cc2c(O)cc(CO)c(C=O)c2O3)C(C)(C)C1O` (stereo unspecified), “inactive”. Consider `O=C(O)C(O[C@@H]1O[C@H](CO[C@@H]2O[C@H](CO)[C@@H](O)[C@H](O)[C@H]2O)[C@@H](O)[C@H](O)[C@H]1O)c1ccccc1` (stereo partly specified), for which the Potency result is “inactive”. With `CC1CC(=O)C2C(O)(C1)CC(O)C13OC1c1c(O)cccc1C(=O)C23O` (stereo unspecified), the Potency result was “inactive”. In the case of `CC1(C)OC[C@H](NC(=O)Nc2ccc(Br)cc2Br)[C@H](c2ccccc2)O1`, the Potency result is “inactive”. With `CC(C)=CCC[C@](C)(O[C@@H]1O[C@H](CO)[C@@H](O)[C@H](O)[C@H]1O)[C@H]1CC[C@]2(C)[C@@H]1[C@H](O)CC1[C@@]3(C)CC[C@H](O)C(C)(C)C3[C@@H](O[C@@H]3O[C@H](CO)[C@@H](O)[C@H](O)[C@H]3O[C@@H]3OC[C@@H](O)[C@H](O)[C@H]3O)C[C@]12C` (stereo partly specified), the Potency result is “inactive”. Turning to `C[C@H]1CC[C@@]2(OC1)O[C@H]1CC3C4CC[C@H]5C[C@@H](O)[C@H](O)C[C@]5(C)C4=CC(=O)[C@]3(C)[C@H]1[C@@H]2C` (stereo partly specified), the Potency entry was “inactive”. `CC(C)c1ccc2c(c1)C(=O)CC1[C@@](C)(C(=O)O)CCC[C@]21C` (stereo partly specified): the Potency entry was “inactive”. Regarding `CC1(C)CCCC2(C)C1CC(=O)C13CC(CCC12)C(O)(CO)C3` (stereo unspecified), the Potency result is “inactive”. On the same count and under the same terms, to `Cc1ccc(Cc2c(C)nc3nc(SCC(=O)NCCN4CCNCC4)nn3c2C)cc1` belongs “inactive”. On to `COC1CC/C=C(\C)C(=O)Nc2cc(O)cc(c2)CC(C)CC(OC)C(O)C(C)/C=C(\C)C1OC(N)=O` (stereo unspecified), for which the Potency entry is “inactive”. As for `CC#C[C@@H](CC(=O)O)c1ccc(OCc2ccc(CN3CCC4(C=Cc5ccccc54)CC3)s2)cc1`, the Potency entry was “inactive”. As for `CC(C)=CCC[C@](C)(O[C@@H]1O[C@H](CO[C@@H]2OC[C@H](O)[C@H](O)[C@H]2O)[C@@H](O)[C@H](O)[C@H]1O)[C@H]1CC[C@]2(C)[C@@H]1[C@H](O)C[C@@H]1[C@@]3(C)CC[C@H](O[C@@H]4O[C@H](CO)[C@@H](O)[C@H](O)[C@H]4O[C@@H]4O[C@H](CO)[C@@H](O)[C@H](O)[C@H]4O)C(C)(C)[C@@H]3CC[C@]12C`, the Potency result is “inactive”. On to `C#CCCCn1cc(-c2cccc3c2N[C@H](C)CC(=O)N3)cn1`, for which the Potency result is “inactive”. In the case of `Cc1cnc(NC(=O)Nc2cc(Br)c(C)cc2OCC2CNCCO2)cn1` (stereo unspecified), the Potency entry is “inactive”. On the same count and under the same terms, then `CO[C@@]12CC3[C@@H]([C@@H](O)[C@@H](OC(C)=O)C4[C@](C)(COC(C)=O)CCC[C@]34C)[C@@H](C)C1=CC(=O)O2` (stereo partly specified), with “inactive”; and `CC1=C(C(=O)O)/C(=C\CO[C@@H]2O[C@H](CO)[C@@H](O)[C@H](O)[C@H]2O)C(OC(=O)/C=C/c2ccc(O)cc2)C1` (stereo partly specified), with “inactive”; and `COc1c(/C=C/C(C)(C)O)ccc2c1C(=O)OCc1cc(C)cc(O)c1O2`, with “inactive”. On to `CC1CC(=O)C2=C(C1)C1OC1C1(O)C2C(=O)c2cccc(O)c2C1O` (stereo unspecified), for which the Potency result is “inactive”.

On to `COc1c(C)c(OCC=C(C)C)cc2c1CNC2=O`, for which the Potency entry is “inactive”. In the case of `Cc1ccc(C)c(NS(=O)(=O)c2cc(C(=O)Nc3ccccc3-c3ccccc3)ccc2C)c1`, the Potency result was “inactive”.

Regarding `CC(=O)OC[C@]1(O)[C@H]2[C@H](OC(=O)CC(C)C)OC=C(CO[C@@H]3O[C@H](CO)[C@@H](O)[C@H](O)[C@H]3O)[C@H]2C[C@@H]1O`, the Potency result was “inactive”. Turning to `COc1cc(CCc2ccccc2)c(C(=O)O)c2c1CC(C(C)(C)O)O2` (stereo unspecified), the Potency result was “inactive”. As to `C=C[C@]1(C)C=C2CCC3C(C)(CCC[C@@]3(C)C(=O)O)C2CC1` (stereo partly specified), the Potency entry is “inactive”. As for `COc1cc(C(=O)OC[C@@]2(O)CO[C@@H](O[C@H]3[C@H](Oc4ccc(C(=O)O)cc4OC)O[C@H](CO)[C@@H](O)[C@@H]3O)[C@@H]2O)ccc1O`, the Potency result is “inactive”. `C=C1CC2C3(C)C(O)CC(=O)C(C)(C)C3C(O)C(OC(C)=O)C2(C)C2C(=O)OC(C)(C(=O)OC)C(=O)C12C` (stereo unspecified): the Potency entry is “inactive”. In the case of `C[C@H]1CC[C@@]2(OC1)O[C@H]1CC3C4CC[C@H]5C[C@@H](O[C@@H]6O[C@H](CO)[C@H](O[C@@H]7O[C@H](CO)[C@@H](O)[C@H](O[C@@H]8OC[C@@H](O)[C@H](O)[C@H]8O)[C@H]7O[C@@H]7O[C@H](CO)[C@@H](O)[C@H](O)[C@H]7O)[C@H](O)[C@H]6O)[C@H](O)C[C@]5(C)C4=CC(=O)[C@]3(C)[C@H]1[C@@H]2C` (stereo partly specified), the Potency result was “inactive”.

For `C=C1CCCC2(C)CC3(OC)OC(=O)C(C)=C3CC12` (stereo unspecified), the Potency result is “inactive”. As to `CC(=O)N[C@H](Cc1c[nH]c2ccccc12)C(=O)OCc1cc(C(F)(F)F)cc(C(F)(F)F)c1`, the Potency result was “inactive”.

With `COc1cc2c(cc1O)[C@H](c1ccc(O[C@@H]3O[C@H](CO)[C@@H](O)[C@H](O)[C@H]3O)c(OC)c1)[C@@H](CO)[C@](O)(CO)C2`, the Potency entry is “inactive”. Take `C=C1CCC2C(C)(C)CC(O)CC2(C)C1CCC(C)CCOC(=O)CCC(=O)O` (stereo unspecified): the Potency entry was “inactive”.

For the compound `C[C@@H]1O[C@@H](O[C@@H]2[C@@H](O)[C@H](O[C@@H]3[C@@H](O)[C@@H](O)[C@H](O[C@H]4[C@H](OC(=O)[C@]56CCC(C)(C)C[C@H]5C5=CCC7[C@@]8(C)C[C@H](O)[C@H](O[C@@H]9O[C@H](C(=O)O)[C@@H](O)[C@H](O)[C@H]9O)[C@@](C)(CO)C8[C@H](O)C[C@@]7(C)[C@]5(C)C[C@H]6O)O[C@@H](CO)[C@@H]4O)O[C@H]3C)OC[C@H]2O)[C@H](O)[C@H](O)[C@H]1O` (stereo partly specified), the activity change, negative = inhibition is -9.03% [at 11.2 µM]. On to `C=C[C@H]1[C@H](O[C@@H]2O[C@H](CO)[C@@H](O)[C@H](O)[C@H]2O)OC=C(C(=O)OC)[C@H]1CC(=O)O`, for which the Potency entry is “inactive”. For the compound `O=C(Nc1ccc(N2C(=O)[C@@H]3[C@H](C2=O)[C@@H]2C=C[C@H]3C2)c(Cl)c1)c1ccccn1`, the Potency entry was “inactive”. For `COC(=O)C[C@H]1C(C)(C)[C@H](OC(C)=O)C2CC3=C4CC(=O)O[C@@H](c5ccoc5)[C@]4(C)CCC3[C@@]1(C)C2=O` (stereo partly specified), the Potency entry was “inactive”. As for `CC(=O)OC(CSC1CCC(=O)OC(C)CCC(=O)C1)C(=O)O` (stereo unspecified), the Potency result is “inactive”.
